This note sets out measurements from PubChem BioAssay (NCATS).

Records with an inconclusive call do not appear. Calls of active or inactive are those of the source. The call rests on the fitted dose curve; in most records, active means well fitted cell-killing curve with a large enough effect; inconclusive means small, poorly fitted or top-dose-only effect, or effect the other way; inactive means no such curve, though single readings can be large or run the other way.
Potency means the concentration at half of the fitted maximal effect.

A short description of the experiment: Quantitative High-Throughput drug screen in 47 multiple myeloma cell lines against the NCATS MIPE library collection: KMS12BM_JCRB cell viability assay (AID 1918971). Further: nearly all actives have a fitted effect of over 35% in size. To be noted: KMS12BM myeloma viability, CellTiter-Glo ATP, 48 h; series mostly up to 45.8 µM. From the text: PI: Beverly A. Mock Ph.D.
Laboratory of Cancer Biology and Genetics,
Center for Cancer Research, National Cancer Institute,
National Institute of Health, Bethesda, Maryland
Drug resistance and disease progression are common in multiple myeloma (MM) patients, underscoring the need for new therapeutic combinations. […] We hypothesized that effective combinations would reduce MYC expression and enhance p16 activity. […] These preclinical data identify potentially useful drug combinations for evaluation in drug-resistant MM and reveal potential mechanisms of combined drug sensitivity.
Described herein is the primary MIPE qHTS used to cherrypick compounds. Validated compounds were then further tested for potential synergistic activiy.
[1] Peat TJ, Gaikwad SM, Dubois W, Gyabaah-Kessie N, Zhang S, Gorjifard S, Phyo Z, Andres M, Hughitt VK, Simpson RM, Miller MA, Girvin AT, Taylor A, Williams D, D'Antonio N, Zhang Y, Rajagopalan A, Flietner E, Wilson K, Zhang X, Shinn P, Klumpp-Thomas C, McKnight C, Itkin Z, Chen L, Kazandijian D, Zhang J, Michalowski AM, Simmons JK, Keats J, Thomas CJ, Mock BA. Drug combinations identified by high-throughput screening promote cell cycle transition and upregulate Smad pathways in myeloma. Cancer Lett. 2023 Aug 1;568:216284. doi: 10.1016/j.canlet.2023.216284. Epub 2023 Jun 24. PMID: 37356470; PMCID: PMC10408729.
SEQUENCE No. (e.g., 1, 2, 3, etc.); […] (e.g., Cells, Incubation, Reagent, etc.); VALUE and DESCRIPTION.
1; Cells; 5 uL; white, solid bottom 1536-well Greiner assay plate.
2; Compounds; 23 nL; Kalypsis pin tool (Wako USA) equipped with a 1536-well pin head to transfer to the assay plates.
3; Incubation; 48 hours; 37C incubation.
4; Reagent;5uL; CellTiter Glo (Promega).
5; Detector; 425V; Luminescence; Viewlux PerkinElmer.
NOTES (numbers refer to Sequence numbers above)
1. The cell-based screening methods employed in this study were like those previously published. Briefly, the corresponding myeloma cell lines were screened in 1,536-well plates with 500 cells, 5-uL per well for inhibition of cell viability (assessed by measuring ATP levels with CellTiterGlo).
2. NCATS MIPE 4.0 library of approved and investigational drugs were added using the Kalypsis pin tool. Wells treated with DMSO only for 100% viability and media only wells for 0% viability were used as controls.
3. The assay plates were covered and incubated for 48 hours in a 37C, 5% CO2 incubator with controlled humidity.
4. After 48 hours, CellTilter-GloTM luminescent substrate mix (Promega) reagent was added to the assay plate and plates we incubated for 5 min at room temperature.
5. Signal was measured as median relative luminescence units on a ViewLux (PerkinElmer) multiplate reader.
[1] Heske CM, Davis MI, Baumgart JT, Wilson K, Gormally MV, Chen L, Zhang X, Ceribelli M, Duveau DY, Guha R, Ferrer M, Arnaldez FI, Ji J, Tran HL, Zhang Y, Mendoza A, Helman LJ, Thomas CJ. Matrix Screen Identifies Synergistic Combination of PARP Inhibitors and Nicotinamide Phosphoribosyltransferase (NAMPT) Inhibitors in Ewing Sarcoma. Clin Cancer Res. 2017 Dec 1;23(23):7301-7311. doi: 10.1158/1078-0432.CCR-17-1121. Epub 2017 Sep 12. PMID: 28899971; PMCID: PMC6636827.
In general terms: In ATP-based viability assays light output follows the ATP content of the culture.
Regarding `C[C@@H]1[C@@H](CC(C[C@H]2O[C@@H]3O[C@]4(C)CC[C@@H]5[C@H](C)CC[C@@H]([C@H]2C)[C@@]35OO4)C[S+](=O)([O-])c2ccc(COC(=O)N(C)C)cc2)O[C@@H]2O[C@]3(C)CC[C@H]4[C@H](C)CC[C@@H]1[C@@]24OO3` (some centres not stated), the Potency was 0.148 µM (active).
The same measure for `COC[C@@H](NC(C)=O)C(=O)NCc1ccccc1`: “inactive”.
The same measure for `CN(C)CCN(C)CCc1ccc(Cl)c(Cl)c1`: “inactive”; for `COc1ccc(C(CN(C)C)C2(O)CCCCC2)cc1` (configuration not stated): “inactive”; for `Cn1cc(C2=C(c3cn(C4CCN(Cc5ccccn5)CC4)c4ccccc34)C(=O)NC2=O)c2ccccc21`: 23.5 µM (active).
Consider `C[C@@H]1O[C@@H](O[C@H]2C[C@@H](O)[C@]3(CO)[C@H]4[C@H](O)C[C@]5(C)[C@@H](C6=CC(=O)OC6)CC[C@]5(O)[C@@H]4CC[C@]3(O)C2)[C@H](O)[C@H](O)[C@H]1O`, for which the Potency was 0.0662 µM (active).
On to `COc1ccc(C(=O)c2c(C)n(CCN3CCOCC3)c3ccccc23)cc1`, for which the Potency entry was “inactive”.
The value for `C=C(C)[C@H]1Cc2c(ccc3c2O[C@@H]2COc4cc(OC)c(OC)cc4[C@@H]2C3=O)O1` was 2.64 µM (active); that for `Cc1cccc(C)c1NC(=O)CN1CCCC1=O` was “inactive”; that for `CC(O)(CS(=O)(=O)c1ccc(F)cc1)C(=O)Nc1ccc(C#N)c(C(F)(F)F)c1` (configuration not stated) was 23.5 µM (active).
The value for `NCC1(CC(=O)O)CCCCC1` was “inactive”; that for `Cc1sc2c(c1C)C(c1ccc(Cl)cc1)=N[C@@H](CC(=O)OC(C)(C)C)c1nnc(C)n1-2` was 0.187 µM (active); that for `COC[C@H]1OC(=O)c2coc3c2[C@@]1(C)C1=C(C3=O)C2CCC(=O)[C@@]2(C)C[C@H]1OC(C)=O` (some centres not stated) was 10.5 µM (active).
The same measure for `CNCC(O)c1ccc(O)cc1` (configuration not stated): “inactive”; for `Cn1c(CCCC(=O)O)nc2cc(N(CCCl)CCCl)ccc21`: 7.43 µM (active).
On to `C[C@@H]1[C@@H](C(=O)C[C@H]2O[C@@H]3O[C@]4(C)CC[C@@H]5[C@H](C)CC[C@@H]([C@H]2C)[C@@]35OO4)O[C@@H]2O[C@]3(C)CC[C@H]4[C@H](C)CC[C@@H]1[C@@]24OO3`, for which the Potency was 0.372 µM (active).
The value for `COC1(CS(=O)c2ccccc2)CCN(CCc2c[nH]c3ccc(F)cc23)CC1` (configuration not stated) was “inactive”.
As for `Fc1ccc(C(OCCN2CCN(CCCc3ccccc3)CC2)c2ccc(F)cc2)cc1`, the Potency was 14.8 µM (active).
The value for `COc1ccc2c(c1OC)CN1CCc3cc4c(cc3C1C2)OCO4` (configuration not stated) was 18.7 µM (active); that for `CN(C)CCc1ccc(O)cc1` was “inactive”.
The value for `CN(C)[C@@H]1C(=O)C(C(N)=O)=C(O)[C@@]2(O)C(=O)C3=C(O)c4c(O)cccc4[C@@](C)(O)[C@H]3C[C@@H]12` was 4.18 µM (active); that for `N[C@@H](Cc1ccc(N(CCCl)CCCl)cc1)C(=O)O` was 16.6 µM (active).
